# Source: PubChem BioAssay
# Compounds with a hit are over-represented: about 12% of the library has one in this group of screens.
# Pf growth 48h: P. falciparum growth inhibition at 48 hours (one generation); P. falciparum luciferase growth in erythrocytes, 48 h; Potency, µM (doses to about 28.7 µM), for the others: at the top dose activity change, negative = inhibition, usual class: inhibitors; 310,000 compounds, 5.9% hits; further: on the % scale 0 is the no-effect control and ±100 the full control effect
#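 Erythrocytes infected with P. falciparum carrying an integrated firefly luciferase reporter (2% hematocrit, 0.1% parasitemia final) were exposed to compounds in RPMI 1640 with 0.5% Albumax at 37 C, 5% CO2. Growth inhibition was scored as reduced luminescence.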
# Sm TGR block: inhibitors of Schistosoma mansoni thioredoxin glutathione reductase; Q962Y6; purified TGR, DTNB reduction, TNB absorbance 405 nm; Potency, µM (series often up to 114 µM), for the others: at the top dose activity change, negative = inhibition, usual class: inhibitors; 360,000 compounds, 3% hits; further: on the % scale 0 is the no-effect control and ±100 the full control effect; nearly all actives have a fitted effect of over 60% in size
#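 TGR 20 nM + NADPH 100 uM (dispensed conc.), cpd preinc 15 min RT; start with NADPH (500 uM addition) then DTNB (15 mM addition). Kinetic TNB absorbance, 405 nm filter. Four-parameter Hill fit across titration.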
# AmpC detergent: AmpC beta-lactamase inhibition with detergent present. P00811. Potency, µM (top dose mostly 114 µM), without a hit: at the top dose activity change, negative = inhibition, hits mostly inhibitors. 370,000 compounds, 0.041% hits. AmpC hydrolysis of nitrocefin, absorbance 480 nm, 0.01% Triton;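 further: 0% = no-compound wells and -100% = no-enzyme wells; nearly all actives have a fitted effect of over 25% in size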
# Target sequence (P00811 whole entry, looked up): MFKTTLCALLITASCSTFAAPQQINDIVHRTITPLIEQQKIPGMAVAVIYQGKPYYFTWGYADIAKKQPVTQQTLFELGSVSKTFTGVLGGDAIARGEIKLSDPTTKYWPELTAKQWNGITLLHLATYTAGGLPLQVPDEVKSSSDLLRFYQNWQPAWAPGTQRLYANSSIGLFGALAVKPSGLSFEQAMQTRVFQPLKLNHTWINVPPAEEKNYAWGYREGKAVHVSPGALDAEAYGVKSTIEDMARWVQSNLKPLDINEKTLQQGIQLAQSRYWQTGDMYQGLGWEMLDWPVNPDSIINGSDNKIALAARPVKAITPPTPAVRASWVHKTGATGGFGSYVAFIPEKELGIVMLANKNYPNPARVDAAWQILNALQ
#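 20 mM phosphate pH 7.0 + 0.01% (detergent screen) or 0.0001% Triton X-100; 5.3 nM AmpC reagent; cpd preinc 15 min RT; nitrocefin (800 uM stock) to start; A480 q20 s × 4 min; Activity was normalised to no-enzyme and no-compound control wells.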
# Pf growth 96h: inhibits malaria parasite growth, 96 h | P. falciparum luciferase reporter growth, 96 h | Potency, µM (titrated, usually from 28.7 µM), inactives show at the highest dose activity change, negative = inhibition, hits mostly inhibitors | 320,000 compounds, 6.9% hits | AID 504834; further: on the % scale 0 is the no-effect control and ±100 the full control effect
#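 Delayed-death screen, second-generation endpoint: infected erythrocytes, 2% hematocrit, 0.05% parasitemia final; 96 hours at 37 C, 5% CO2; luciferase detection reagent; luminescence decrease equals reduced growth.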
# SARS PLP yeast: blocks SARS-CoV papain-like protease in a yeast assay | S. cerevisiae expressing SARS-CoV PLpro, growth rescue | Potency, µM (top dose mostly 32.9 µM), for inactives: at the top dose activity, positive = growth rescue, hits mostly activators | 330,000 compounds, 0.19% hits; calls by dose curve; further: 0% is about no effect; nearly all actives have a fitted effect of over 55% in size
# AmpC inh no detg: AmpC beta-lactamase inhibition without detergent | P00811 | AmpC nitrocefin hydrolysis, absorbance 480 nm, 0.0001% Triton | Potency, µM (doses to about 57.1 µM), for inactives: top-dose activity change, negative = inhibition, most hits filed as inhibitors | 330,000 compounds, 0.52% hits | AID 485341;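 further: plate controls were no compound for no effect and no enzyme for full effect; nearly all actives have a fitted effect of over 20% in size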
#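 20 mM phosphate pH 7.0 + 0.01% (detergent screen) or 0.0001% Triton X-100; 5.3 nM AmpC reagent; cpd preinc 15 min RT; nitrocefin (800 uM stock) to start; A480 q20 s × 4 min; Activity was normalised to no-enzyme and no-compound control wells.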
# An asterisk follows results filed as active; ? = inconclusive; nt = no result shown; [ ] = remark or other dose. Unless noted, the call rests on the fitted dose curve; in most records, active means well fitted curve in the direction sought with a large enough effect; inconclusive means small, poorly fitted or top-dose-only effect, or another doubt; inactive means no such curve, though single readings can be large; an effect the other way counts as inactive or inconclusive. Potency means the concentration at half of the fitted maximal effect.
SMILES,Pf growth 48h,Sm TGR block,AmpC detergent,Pf growth 96h,SARS PLP yeast,AmpC inh no detg
O=C(CCS(=O)(=O)c1nc(-c2cccs2)cc(C(F)(F)F)n1)Nc1cccc(O)c1,nt,31.6µM*,7.3%,nt,nt,nt
Cc1c(OC(C)C(=O)NCc2cccnc2)ccc2c3c(c(=O)oc12)CCCC3 (centres undefined),-16.3%,8.6%,-6.4%,11.7µM*,-4.7%,103.6%
CCCCOc1nc2ccccc2nc1C(C#N)C(=O)NC1CCCCC1 (centres undefined),12.1%,0.0%,-14.2%,1.47µM*,1.7%,-5.8%
CN(C)C=Nc1ccc2nc3c(cc2c1)[nH]c1ccccc13,?,-22.1%,-7.5%,-72.3%,-3.3%,-48.7%
CCOCCCNC(=O)C1(O)c2ccccc2NC(=O)N1c1ccc(C)c(C)c1 (centres undefined),-1.6%[0.00184 µM],0.7%,-2.2%,-10.2%,1.7%,-3.0%
CCOc1cc(N2CCOCC2)c(OCC)cc1NC(=O)COC(=O)c1cc2ccccc2cc1O,2.1%,-8.9%,-2.5%,-0.4%,4.3%,-22.7%
COc1ccc(C(=O)Nc2nc3ccccc3s2)cc1,169.3%,9.6%,?,0.0%,-8.6%,-24.8%
CC(C)(C)OC(=O)NCc1ccc(CNC(=O)c2nc[nH]c2C(=O)NCc2ccc(CNC(=O)OC(C)(C)C)cc2)cc1,nt,nt,nt,nt,-2.2%,52.7%
CC(=O)Nc1sc2c(c1C(c1ccc(Cl)cc1)N1CCOCC1)CCCC2 (centres undefined),nt,-18.8%,?,1.31µM*,0.0%,65.9%
CCCCCCC(NC(=O)c1ccc(C)cc1)C(=O)O (centres undefined),nt,nt,nt,nt,-7.5%,-19.3%
CCOc1ccc(C2=C(C=C(C#N)C#N)C(c3ccccc3)c3ccccc3O2)cc1 (centres undefined),3.7µM*,-2.6%,-9.3%,4.0%,6.1%,-20.7%
Cn1c(-n2cccc2)c(-c2c(-c3ccccc3)[nH]c3c2c(=O)n(C)c(=O)n3C)c(=O)n(C)c1=O,nt,-9.2%,4.4%,nt,nt,nt
COc1ccccc1C1C2CCCCC2(O)CCN1CC(=O)Nc1ccccc1 (centres undefined),?,2.8%,-11.1%,?,0.0%,14.0%
O=C(Nn1c(SCc2ccccc2F)nc2ccsc2c1=O)c1ccccc1,7.2%,-5.3%,-9.1%,6.57µM*,-19.3%,-52.6%
CCN1C/C(=C/c2cccc([N+](=O)[O-])c2)C(=O)/C(=C/c2cccc([N+](=O)[O-])c2)C1,1.65µM*,-29.0%,-3.5%,2.33µM*,-22.8%,-22.2%
COc1cc(C(c2nnnn2C2CCCC2)N2CCc3ccccc3C2)ccc1O (centres undefined),13.5%,?,-15.1%,?,0.9%,-21.5%
Cc1ccc(-n2ncc(-c3nn[nH]n3)c2N)cc1,16.5%,16.5%,-6.0%,31.5%,0.5%,-14.6%
Cc1cc(C)cc(SCc2noc(C(=O)NCCCN3CCOCC3)c2C(=O)NCCCN2CCOCC2)c1,9.28µM*,1.2%,-3.4%,?,0.2%,211.9%
O=C(CN1CCN(S(=O)(=O)c2ccc(Br)cc2)CC1)c1ccc(O)c(O)c1,?,14.1µM*,-0.8%,?,-1.6%,-26.8%
Cc1oc(-c2ccccc2F)nc1CS(=O)(=O)CC(=O)N1CCOCC1,4.6%,44.7µM*,?,9.28µM*,4.2%,?
COc1ccc(C2N(C(=O)C(F)(F)F)C(C)CN2S(=O)(=O)c2ccc(C)cc2)cc1 (centres undefined),-13.5%,-6.0%,2.8%,31.9%,-1.3%,4.9%
Cc1cc(/C=C2\SC(=Nc3ccc(F)cc3)NC2=O)c(C)n1-c1ccc(S(N)(=O)=O)cc1,13.1µM*,-19.1%,?,nt,-3.8%,-0.2%
Cc1ccccc1-n1ncc2c(SCC(=O)N3c4ccccc4CC3C)ncnc21 (centres undefined),?,10.4%,-7.7%,?,-11.0%,7.6%
CC(=O)Nc1cccc(/C(C)=N/NC(=S)NC(C)C)c1,28.0%,-12.7%,-14.7%,49.2%,-1.2%,-16.4%
Cc1cc(Cl)ccc1NC(=S)Nc1cccnc1,0.4%,17.8µM*,2.9%,39.4%,-7.0%,-22.1%
SMILES,Pf growth 48h,Sm TGR block,AmpC detergent,Pf growth 96h,SARS PLP yeast,AmpC inh no detg
Cc1ccc(C=C2C(=O)c3ccccc3C2=O)o1,?,-28.0%,-5.3%,?,?,-23.7%
CCC(=O)N1CCc2cc(S(=O)(=O)CCC(=O)N3CCN(c4cc(C)ccc4C)CC3)ccc21,nt,-9.9%,-2.5%,nt,nt,nt
Cn1c(NC2CCCCC2)cc(=O)n(C)c1=O,?,5.4%,?,10.4µM*,7.5%,-7.8%
CCOC(=O)c1ccc(NC(=O)Cn2cc(C(=O)C3CC3)c3ccccc32)cc1,nt,12.5%,24.1%,nt,nt,nt
CCN(CC(=O)NCc1ccc(Cl)cc1)C(=O)CNS(=O)(=O)c1ccc(NC(C)=O)cc1,11.7µM*,2.0%,3.7%,?,-0.7%,-4.6%
O=C(NCc1ccccc1)c1ccccc1C(=O)c1ncc[nH]1,7.5%,0.0%,-0.2%,?,0.1%,-11.6%
Cc1ccnc(NS(=O)(=O)c2ccc(NC(=O)C3CCCCC3C(=O)O)cc2)n1 (centres undefined),27.0%,0.0%,-12.9%,2.94µM*,-1.4%,-16.0%
CC(=O)Nc1cccc(NC(=O)CSc2ccc(-c3ccco3)nn2)c1,?,14.1µM*,0.6%,9.28µM*,2.3%,-18.0%
CCOC(=O)c1c(NC(=O)Cn2nc([N+](=O)[O-])c(Br)c2C)sc2c1CCC(C)C2 (centres undefined),-26.6%,-3.2%,-9.8%,0.0131µM*,2.4%,-10.9%
COc1ccc(C(=O)/C=C/Nc2ccc(S(=O)(=O)Nc3cc(OC)nc(OC)n3)cc2)c(OC)c1,1.65µM*,?,-3.0%,36.4%,0.3%,-14.0%
O=C1C(Cl)=C(N2CCCC2)C(=O)N1c1ccc(F)cc1,?,50.1µM*,?,0.0%,3.6%,-20.5%
COc1cc(N=Nc2cccc(S(N)(=O)=O)c2)c2ccccc2c1N,4.15µM*,56.2µM*,-14.7%,2.94µM*,-2.0%,-32.4%
Cc1ccccc1N1C(=O)C(Cl)=C(N2CCN(c3ccccc3)CC2)C1=O,0.0%,0.0%,-13.2%,3.7µM*,3.6%,-38.9%
Cc1ccc(S(=O)(=O)Nc2nc3n(n2)C(c2ccc(F)cc2)C=C(c2ccccc2)N3)cc1 (centres undefined),nt,-2.8%,3.0%,nt,nt,nt
Cc1ccc(-c2csc(NC(=S)NC(=O)/C=C/c3ccco3)n2)cc1,47.4%,-14.3%,0.5%,23.3%,-3.6%,3.98µM*
